Assay results taken from PubChem BioAssay (Tox21).
Records with an inconclusive call do not appear. Calls of active or inactive are those of the source. Unless noted, calls come from the whole dose curve.

Experiments:
[1] = Nuclear factor erythroid 2-related factor 2/antioxidant responsive element (Nrf2/ARE) small molecule agonists: qHTS cell viability counter screen in human keratinocytes (AID 1919968; active = well fitted curve in the direction sought with a large enough effect in the repeat runs; an effect the other way counts as inactive or inconclusive; note: nearly all actives have a fitted effect of over 55% in size)
In short: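 KeratinoSens cells (HaCaT keratinocytes stably carrying an ARE-luciferase reporter) were seeded at 1,500 cells/well and rested 5 h at 37 C/5% CO2. They were then exposed to compounds in DMSO for 23 h. Viability was read by CellTiter-Fluor fluorescence after 1 h.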

[2] = Nuclear factor erythroid 2-related factor 2/antioxidant responsive element (Nrf2/ARE) small molecule agonists: luciferase reporter gene qHTS assay in human keratinocytes (AID 1919969); note: nearly all actives have a fitted effect of over 35% in size
[3] = target: Gonadotropin-releasing hormone receptor (Homo sapiens) (UniProt P30968); experiment: Human gonadotropin-releasing hormone receptor (GnRHR) small molecule agonists, calcium flux assay in GnRHR-HEK293 cells (AID 1920063); note: nearly all actives have a fitted effect of over 35% in size
Chain of Gonadotropin-releasing hormone receptor (Homo sapiens) (P30968 whole entry, looked up): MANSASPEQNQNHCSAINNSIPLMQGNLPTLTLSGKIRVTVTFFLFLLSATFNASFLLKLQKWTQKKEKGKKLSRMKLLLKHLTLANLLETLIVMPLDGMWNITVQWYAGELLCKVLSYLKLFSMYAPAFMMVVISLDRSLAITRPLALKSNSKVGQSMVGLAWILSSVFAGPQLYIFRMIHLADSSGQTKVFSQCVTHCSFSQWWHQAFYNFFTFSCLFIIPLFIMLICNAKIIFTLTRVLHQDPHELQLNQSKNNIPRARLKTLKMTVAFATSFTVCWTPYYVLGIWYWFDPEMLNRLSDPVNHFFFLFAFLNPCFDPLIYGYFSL
In short: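 HEK293 cells stably expressing human GnRHR were plated 18 h at 37 °C, loaded with calcium dye 1 h at 37 °C, then given compound in agonist mode; fluorescence (Ex/Em 480/540) read kinetically for 3 min at 1 s intervals.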

[4] = target: KiSS-1 receptor (Homo sapiens) (UniProt Q969F8); experiment: Human kisspeptin (KISS1R) small molecule agonists, calcium flux assay in KISS1R-HEK293 cells (AID 1920064; active = well fitted curve in the direction sought with a large enough effect in the repeat runs; an effect the other way counts as inactive or inconclusive)
Chain of KiSS-1 receptor (Homo sapiens) (Q969F8 whole entry, looked up): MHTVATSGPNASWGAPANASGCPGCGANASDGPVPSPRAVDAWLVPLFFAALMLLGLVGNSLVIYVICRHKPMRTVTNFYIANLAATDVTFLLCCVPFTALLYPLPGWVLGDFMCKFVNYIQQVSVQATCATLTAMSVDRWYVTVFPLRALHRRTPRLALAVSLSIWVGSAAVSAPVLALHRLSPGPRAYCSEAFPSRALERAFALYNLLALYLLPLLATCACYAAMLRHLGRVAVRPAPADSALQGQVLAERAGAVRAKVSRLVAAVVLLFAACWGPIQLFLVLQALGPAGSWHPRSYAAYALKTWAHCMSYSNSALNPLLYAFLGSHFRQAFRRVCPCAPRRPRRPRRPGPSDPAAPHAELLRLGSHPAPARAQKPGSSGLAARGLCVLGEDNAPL
In short: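 HEK293 cells stably expressing human KISS1R were plated 18 h at 37 °C, loaded with calcium dye for 1 h at 37 °C, then given compound by pin tool. Fluorescence (Ex/Em 480/540) was read kinetically for 3 min.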

[5] = G protein-coupled receptor (GPCR) small molecule agonists, calcium flux assay: HEK293 wild type cell line counter screen (AID 1920065)
In short: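 Cells were plated and cultured 18 h at 37 C/5% CO2, then loaded with calcium dye for 1 h at 37 C. Compounds in DMSO were pin-transferred in agonist mode, and fluorescence (Ex/Em 480/540) was read kinetically for 3 min at 1 s intervals.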

[6] = p53 small molecule agonists, cell-based qHTS assay with human liver microsomes: qHTS cell viability counter screen (AID 1963579); note: nearly all actives have a fitted effect of over 45% in size
In short: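 p53RE-bla cells, 4,000/well, dosed 5 hours after plating, with human liver microsomes (0.5 mg/mL final) plus NADPH (0.5 mg/mL final), 16 hours at 37 C. Viability read as CellTiter-Glo luminescence after 30 min at room temperature.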

[7] = p53 small molecule agonists, cell-based qHTS assay with rat liver microsomes: qHTS cell viability counter screen (AID 1963580); note: nearly all actives have a fitted effect of over 45% in size
In short: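 p53RE-bla HCT-116 cells (4,000/well) rested 5 h at 37 C, then given Tox21 compounds in DMSO with rat liver microsomes (0.5 mg/mL final) plus NADPH (0.5 mg/mL final) for 16 h at 37 C. Viability read by CellTiter-Glo luminescence after 30 min at room temperature.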

[8] = p53 small molecule agonists, cell-based qHTS assay: qHTS cell viability counter screen (AID 1963581); note: nearly all actives have a fitted effect of over 45% in size
In short: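 p53RE-bla HCT-116 cells were exposed to compounds for 16 h at 37 C; after the beta-lactamase FRET read in the same wells, CellTiter-Glo was added and luminescence (intracellular ATP) read after 30 min at room temperature.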

[9] = target: 5-hydroxytryptamine receptor 2A (Homo sapiens) (UniProt P28223); experiment: 5-hydroxytryptamine receptor 2A (HTR2A) small molecule antagonists, cell-based qHTS assay (AID 1963586); note: nearly all actives have a fitted effect of over 45% in size
Chain of 5-hydroxytryptamine receptor 2A (Homo sapiens) (P28223 whole entry, looked up): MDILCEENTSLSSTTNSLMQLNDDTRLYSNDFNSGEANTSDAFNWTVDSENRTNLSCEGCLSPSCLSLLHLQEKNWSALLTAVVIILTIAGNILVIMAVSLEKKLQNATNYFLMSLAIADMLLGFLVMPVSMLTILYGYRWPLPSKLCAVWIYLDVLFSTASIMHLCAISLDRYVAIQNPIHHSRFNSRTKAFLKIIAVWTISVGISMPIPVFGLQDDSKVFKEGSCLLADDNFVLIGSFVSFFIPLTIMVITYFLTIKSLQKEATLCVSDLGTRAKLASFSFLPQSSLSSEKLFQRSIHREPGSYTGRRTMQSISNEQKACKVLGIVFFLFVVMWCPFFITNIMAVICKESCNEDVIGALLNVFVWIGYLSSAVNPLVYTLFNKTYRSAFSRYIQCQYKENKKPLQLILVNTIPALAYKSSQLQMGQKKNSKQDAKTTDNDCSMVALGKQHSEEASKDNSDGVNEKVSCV
In short: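 Antagonist-mode intracellular calcium assay: DOI (4 nM) added after 5 min compound pre-incubation at room temperature to dye-loaded HTR2A-CHO cells. Fluorescence followed for 3 min, sampled every second.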

[10] = target: 5-hydroxytryptamine receptor 2A (Homo sapiens) (UniProt P28223); experiment: 5-hydroxytryptamine receptor 2A (HTR2A) small molecule agonists, cell-based qHTS assay (AID 1963587); note: nearly all actives have a fitted effect of over 30% in size
In short: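 HTR2A-CHO cells, plated 18 h at 37 C/5% CO2, dye-loaded 1 h at 37 C; compounds in DMSO added by pin tool (agonist mode). Intracellular calcium flux read as kinetic fluorescence on FDSS over 2 min at 1 s intervals.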

[11] = target: Muscarinic acetylcholine receptor M1 (Homo sapiens) (UniProt P11229); experiment: Cholinergic receptor muscarinic 1 (CHRM1) small molecule agonists, cell-based qHTS assay (AID 1963589); note: nearly all actives have a fitted effect of over 35% in size
Chain of Muscarinic acetylcholine receptor M1 (Homo sapiens) (P11229 whole entry, looked up): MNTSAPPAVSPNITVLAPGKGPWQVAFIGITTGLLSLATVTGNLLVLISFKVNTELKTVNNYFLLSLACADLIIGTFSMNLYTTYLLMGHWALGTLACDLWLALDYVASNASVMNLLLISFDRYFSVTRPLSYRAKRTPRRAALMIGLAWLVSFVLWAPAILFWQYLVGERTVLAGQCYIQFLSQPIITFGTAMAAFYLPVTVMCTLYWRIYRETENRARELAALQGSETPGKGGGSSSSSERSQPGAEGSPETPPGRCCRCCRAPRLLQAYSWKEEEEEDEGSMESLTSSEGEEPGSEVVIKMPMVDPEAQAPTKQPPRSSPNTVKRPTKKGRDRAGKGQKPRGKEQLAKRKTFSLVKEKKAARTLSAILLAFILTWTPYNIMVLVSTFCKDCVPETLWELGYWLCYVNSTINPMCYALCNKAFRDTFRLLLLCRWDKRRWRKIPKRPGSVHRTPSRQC
In short: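 CHO cells stably expressing human CHRM1, seeded 18 h at 37 C/5% CO2, dye-loaded 1 h at 37 C, then given compound in agonist mode; intracellular calcium fluorescence read kinetically at 1 s intervals. Fifteen concentrations, three independent runs.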

[12] = cAMP Responsive Elements (CRE) small molecule agonists, cell-based qHTS assay (AID 1963590)
In short: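 CRE-bla HEK 293T cells in DMEM with 10% dialyzed FBS, NEAA, pyruvate and 25 mM HEPES were plated 18 h at 37 C/5% CO2, then exposed to compounds in DMSO for 3 h before LiveBLAzer B/G FRET substrate addition.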

[13] = cAMP Responsive Elements (CRE) small molecule antagonists, cell-based qHTS assay (AID 1963591; active = well fitted inhibition curve with a large enough effect in the signal ratio in the repeat runs, not every such curve was filed as active; the % refers to the signal ratio)
In short: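 CRE-bla HEK293T cells were plated 18 h at 37 °C/5% CO2, pinned with compound in DMSO, then stimulated with NKH477 at 0.25 uM final for 3 h. LiveBLAzer B/G FRET substrate was added and plates incubated 2 h at room temperature.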

[14] = target: Beta-2 adrenergic receptor (Homo sapiens) (UniProt P07550); experiment: Adrenergic beta2 receptor (ADRB2) small molecule antagonists, cell-based qHTS assay (AID 1963592); note: series mostly up to about 92 µM; nearly all actives have a fitted effect of over 50% in size
Chain of Beta-2 adrenergic receptor (Homo sapiens) (P07550 whole entry, looked up): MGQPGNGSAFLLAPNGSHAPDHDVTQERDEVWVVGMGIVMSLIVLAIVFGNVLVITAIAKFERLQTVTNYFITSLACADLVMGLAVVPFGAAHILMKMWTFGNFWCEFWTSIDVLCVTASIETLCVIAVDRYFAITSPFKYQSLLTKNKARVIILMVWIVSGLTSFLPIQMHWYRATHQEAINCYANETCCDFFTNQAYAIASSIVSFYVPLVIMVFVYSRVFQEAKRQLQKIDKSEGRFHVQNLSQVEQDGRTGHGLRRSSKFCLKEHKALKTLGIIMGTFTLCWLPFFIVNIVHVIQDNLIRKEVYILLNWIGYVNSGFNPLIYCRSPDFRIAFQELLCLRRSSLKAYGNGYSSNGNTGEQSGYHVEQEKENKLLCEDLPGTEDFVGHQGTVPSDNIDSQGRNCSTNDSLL
In short: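 Cells (CHO, stable ADRB2 overexpression) incubated 18-20hr at 37C; compounds added from DMSO; agonist mix (1nM isoproterenol, 100uM IBMX, 25uM Ro-20-1724) added; 0.5hr RT; d2-cAMP and anti-cAMP-cryptate added; 1hr RT; 665/615 nm read.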

[15] = target: Beta-2 adrenergic receptor (Homo sapiens) (UniProt P07550); experiment: Adrenergic beta2 receptor (ADRB2) small molecule agonists, cell-based qHTS assay (AID 1963593);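 note: CHO cells stably overexpressing human ADRB2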
In short: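 CHO cells stably over-expressing ADRB2 were plated overnight at 37C, then dosed with compounds plus a stimulation mix containing 100uM IBMX and 25uM Ro-20-1724 for 0.5hr at room temperature. cAMP was measured by HTRF competition, 1hr.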

[16] = target: D(2) dopamine receptor (Homo sapiens) (UniProt P14416); experiment: Dopamine D2 receptor (DRD2) small molecule agonists, cell-based qHTS assay (AID 1963594); note: nearly all actives have a fitted effect of over 35% in size
Chain of D(2) dopamine receptor (Homo sapiens) (P14416 whole entry, looked up): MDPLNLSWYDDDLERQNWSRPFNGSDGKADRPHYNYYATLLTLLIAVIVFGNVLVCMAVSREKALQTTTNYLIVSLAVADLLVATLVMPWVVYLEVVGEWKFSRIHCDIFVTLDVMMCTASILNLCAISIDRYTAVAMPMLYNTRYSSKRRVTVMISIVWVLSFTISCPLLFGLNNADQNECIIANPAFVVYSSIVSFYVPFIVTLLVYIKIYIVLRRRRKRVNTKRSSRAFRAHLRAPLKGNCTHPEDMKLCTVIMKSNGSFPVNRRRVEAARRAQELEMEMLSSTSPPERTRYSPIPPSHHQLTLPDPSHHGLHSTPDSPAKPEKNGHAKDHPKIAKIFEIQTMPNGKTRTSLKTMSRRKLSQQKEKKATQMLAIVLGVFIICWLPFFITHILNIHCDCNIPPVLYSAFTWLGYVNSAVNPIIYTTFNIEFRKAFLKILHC
In short: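 HEK293 cells stably expressing DRD2 were cultured 24 h at 37 C, then given Ro20-1724 (0.1 mM final) and compounds for 10 min at room temperature. NKH477 (200nM) was then added for 30 min. cAMP was read by HTRF.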

[17] = target: D(2) dopamine receptor (Homo sapiens) (UniProt P14416); experiment: Dopamine D2 receptor (DRD2) small molecule antagonists, cell-based qHTS assay (AID 1963595; active = well fitted inhibition curve with a large enough effect in the signal ratio in the repeat runs, with a control signal flat; the % refers to the signal ratio)
In short: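 Stable D2 receptor HEK293 line, 24 h after seeding. Compound preincubated 10 min, then quinpirole (12 nM) with forskolin analogue NKH477 (200 nM), 30 min, room temperature. Detection by time-resolved FRET of cAMP.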

[18] = target: Muscarinic acetylcholine receptor M1 (Homo sapiens) (UniProt P11229); experiment: Cholinergic receptor muscarinic 1 (CHRM1) small molecule antagonists, cell-based qHTS assay (AID 1963588); note: nearly all actives have a fitted effect of over 40% in size
In short: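 CHRM1-CHO calcium-flux assay, antagonist mode. Cells were seeded 18 h, dye-loaded 1 h at 37 C and given compound for 5 min at RT, then acetylcholine was added at 50nM. FDSS fluorescence was read 3 min; 15 concentrations, three runs.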

Measured: Potency

Nc1ccc2cc(S(=O)(=O)O)cc(O)c2c1N=Nc1ccccc1C(F)(F)F
not listed: [18]
inactive: all other assays above

CCOc1ccc(NC(=O)CC(C)=O)cc1
not listed: [11] | [13] | [15]
inactive: all other assays above

Cc1nc2c([nH]1)c(=O)n(C)c(=O)n2Cc1ccco1
not listed: [12] | [15] | [16]
inactive: all other assays above

CNC(C)=O
not listed: [17] | [18]
inactive: all other assays above

Nc1ccc(F)cc1
not listed: [15] | [18]
inactive: all other assays above

CCCCN(CCO)CCCC
not listed: [18]
inactive: all other assays above

CC1=C(O)C(=O)CO1
not listed: [14] | [18]
inactive: all other assays above

COc1ccccc1OCC1CNC(=O)O1 (centres undefined)
not listed: [9] | [15] | [17]
inactive: all other assays above

CCCCN1C(=O)c2ccccc2C1=O
not listed: [10] | [12] | [13] | [15] | [17]
inactive: all other assays above

COC(=O)[C@@H]1CC2=CC(=O)CC[C@]2(C)[C@@]23O[C@@H]2C[C@@]2(C)[C@@H](CC[C@@]24CCC(=O)O4)[C@H]13
not listed: [9] | [17]
inactive: all other assays above

CC(C)(N)C#N
not listed: [10] | [15]
inactive: all other assays above

C=C(C)C(=O)OCC
not listed: [10] | [12] | [15]
inactive: all other assays above

CN(C)CCOCCO
not listed: [10] | [13] | [15] | [16]
inactive: all other assays above

CCCCCCCCCCO[C@@H]1O[C@H](CO)[C@@H](O)[C@H](O)[C@H]1O
not listed: [10] | [11] | [15]
inactive: all other assays above

O=c1cc(O)c(Cl)c[nH]1
not listed: [9] | [15]
inactive: all other assays above

NC(=O)c1c(Cl)cccc1Cl
not listed: [10]
inactive: all other assays above
